Bioassay records from PubChem.
Mtb FBA inh: inhibits M. tuberculosis FBA enzyme. P9WQA3. purified M. tuberculosis FBA, fluorescence read-out. inhibition, % at 1 µM. 360,000 compounds, 2.3% hits;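 note: 0% = vehicle and 100% = reference inhibitor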
GDH-TPI counter-1: inhibits GDH-TPI coupling enzymes, artifact for Mtb FBA screen. GDH-TPI coupled enzyme counterscreen, NADH absorbance. inhibition, % at 4.8 µM. 360,000 compounds, 1.2% hits. AID 588335; in the data active = inhibition above about 30%;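 note: 0% = DMSO wells and 100% = wells lacking the enzyme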
Rv3671c protease: inhibitors of M. tuberculosis serine protease Rv3671c | P9WHR9 | inhibition, % at 5.96 µM | 320,000 compounds, 0.048% hits; in the data active = inhibition above about 38%;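 note: extracellular domain of Rv3671c used as enzyme; 0% = enzyme with DMSO and 100% = no enzyme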
Target sequence (P9WHR9 whole entry, looked up, the tested form may be a part): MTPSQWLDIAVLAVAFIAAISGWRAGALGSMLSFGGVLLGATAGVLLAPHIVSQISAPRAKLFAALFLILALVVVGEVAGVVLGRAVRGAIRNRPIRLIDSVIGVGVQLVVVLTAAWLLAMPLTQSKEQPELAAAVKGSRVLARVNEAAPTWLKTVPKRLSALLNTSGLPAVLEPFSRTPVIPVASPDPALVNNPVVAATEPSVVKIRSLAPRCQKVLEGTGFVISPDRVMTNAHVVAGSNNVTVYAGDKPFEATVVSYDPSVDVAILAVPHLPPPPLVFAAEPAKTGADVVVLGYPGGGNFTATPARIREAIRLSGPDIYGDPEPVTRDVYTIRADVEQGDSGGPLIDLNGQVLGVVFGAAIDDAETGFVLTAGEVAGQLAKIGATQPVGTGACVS
Mtb betalactam: beta-lactam sensitization of Mtb H37Rv; inhibition, % at 25 µM; M. tuberculosis H37Rv growth with meropenem, percent inhibition; 330,000 compounds, 0.27% hits; AID 434955; call rule not given here;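 note: growth measured after seven days incubation then overnight dye step; 0% = bacteria only wells and 100% = bacteria with antibiotic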
UGM FP inh: Mtb UDP-galactopyranose mutase inhibition; inhibition, % at 10 µM; purified UGM, fluorescence polarization probe displacement; 320,000 compounds, 0.06% hits; P9WIQ1; in the data active = inhibition above about 10%, passing the limit was not always enough; inconclusive = no clear call, values can overlap the other calls
Mtb FBA inh conf: Mtb FBA inhibition, confirmed | shares compounds with Mtb FBA inh | purified M. tuberculosis FBA, fluorescence read-out | inhibition, % at 1 µM | 5,600 compounds, 78% hits | AID 651616;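 note: 0% = vehicle wells and 100% = reference inhibitor wells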
GDH-TPI counter-2: GDH-TPI inhibition counter-screen for FBA inhibitors. 5,600 compounds, 81% hits. shares compounds with Mtb FBA inh. GDH-TPI coupled enzyme counterscreen, fluorescence. AID 652141. inhibition, % at 1 µM; in the data active = inhibition above about 10%
The depositor's hits bear a star; ? = inconclusive; . = not tested or not shown; + = active, no number. Rows were chosen to be rich in hits. Some 3.5% of all compounds tested hit in one or more screens of this group. Cut-off read from the data, not from the text of the source, unless noted: active = inhibition above about 27%; inactive = the rest.

SMILES | Mtb FBA inh | GDH-TPI counter-1 | Rv3671c protease | Mtb betalactam | UGM FP inh | Mtb FBA inh conf | GDH-TPI counter-2
CN(CCNC(=O)c1c[nH]c2c1ccc1ccccc12)CCNC(=O)c1c[nH]c2c1ccc1ccccc12 | 30* | 22 | . | . | . | 193* | 173*
COC(=O)c1ccc(OC(=O)CCS(=O)(=O)c2ccc(C)cc2)cc1 | -2 | 4 | 3 | 0 | -2 | . | .
CCOc1ccc(CCNC(=O)CSc2nc3ncc(Cl)cc3[nH]2)cc1OCC | 0 | 4 | -13 | -3 | -2 | . | .
Cc1cccc(NC(=S)Nc2cccc3ccccc23)c1 | 47* | 12 | -6 | -5 | -3 | 143* | 112*
Cc1ccc(NC(=O)Cn2nc(C)c([N+](=O)[O-])c2C)cc1C | 36* | -2 | 3 | 11 | 1 | -5 | -6
COCC(C)OC(=O)c1c(N)n(-c2ccc(OC)c(OC)c2)c2nc3ccccc3nc12 (stereo not given) | . | . | 4 | 4 | 1 | . | .
Cc1ccc(S(=O)(=O)N(CC(=O)NCc2ccncc2)Cc2ccc(F)cc2)cc1 | -3 | 5 | 1 | -2 | -1 | . | .
CCOc1ccc(-n2c(C)cc(/C=N/NC(=O)C(N)=O)c2C)cc1 | -3 | 8 | 5 | 73 | -6 | . | .
Cc1ccc2cc3c(nc2c1)N(c1ccccc1)CC3 | 47* | 6 | 6 | 3 | 2 | 5 | -5
O=C(O)c1ccc2c3c(cccc13)C(=O)N(c1ccccc1)C2=O | 1 | 16 | -8 | -2 | 0 | . | .
Cc1nn(-c2ccccc2)c(C)c1C(=O)OCC(=O)Nc1ccccc1Cl | 0 | -11 | . | . | . | . | .
Cc1[nH]nc2c1C(c1ccc(F)cc1)C1=C(CC(C)(C)CC1=O)N2 (stereo not given) | 34* | 6 | 4 | -8 | 0 | 56* | 43*
O=C(c1ccc2ccccc2c1)N1CCN(Cc2ccccc2)CC1 | -1 | -6 | 4 | 4 | 0 | . | .
Cc1ccc(C(=O)Nn2c(N)c(S(=O)(=O)c3ccc(C)cc3)c3nc4ccccc4nc32)cc1 | 65* | 35* | -24 | -5 | 1 | 76* | 52*
COc1ccc(OC)c(/C=N\NC(=O)c2ccc(-c3ccccc3)cc2)c1 | 8 | 10 | . | 3 | -2 | . | .
O=C1CN=C(c2ccc(F)cc2)c2oc3ccccc3c2N1 | -2 | 4 | 0 | -1 | 1 | . | .
CCCCC(=O)N(CCOC)c1nnc(-c2ccccc2C)s1 | 0 | 2 | -3 | 10 | 0 | . | .
Cc1cc(OC(C)C(=O)NCc2ccncc2)c2c(C)c(C)c(=O)oc2c1 (stereo not given) | 103* | 7 | -7 | -7 | 0 | 57* | 49*
COc1ccc(C2=C(c3ccc(OC)c(OC)c3)CN3CCCCC3C2)cc1 (stereo not given) | 1 | 2 | 1 | 0 | -1 | . | .
CCCCNC(=O)c1cc2c(=O)n3cccc(C)c3nc2s1 | 74* | 24 | 4 | 6 | -1 | + | +
CCOC(=O)C1CCN(C(=O)Cn2cnc3sc(C)c(S(=O)(=O)N4CCC(C)CC4)c3c2=O)CC1 | 78* | -2 | 3 | -8 | 0 | 186* | 143*
N#Cc1ccc[n+](CC(=O)c2ccc(NC(=O)c3ccccc3)cc2)c1 | -5 | 23 | -20 | -6 | -1 | . | .
CCN(C(=O)COC(=O)c1cc2ccccc2cc1OC)c1c(N)n(Cc2ccccc2)c(=O)[nH]c1=O | 39* | -4 | . | . | . | 102* | 70*
COc1ccccc1C(CNC(=O)c1ccc(OCc2c(C)noc2C)cc1)N1CCCC1 (stereo not given) | 1 | 4 | 0 | -15 | -3 | . | .
NC(=O)c1sc2nc(-c3cccs3)ccc2c1N | 76* | 25 | -7 | -3 | 2 | 62* | 56*
COc1c2ccoc2nc2c(OC)cccc12 | 55* | 14 | 1 | 4 | -2 | 113* | 97*
COc1ccccc1NC(=O)Nc1ccccc1C#N | 10 | 0 | -1 | -7 | 4 | . | .
CN1CCc2c(sc3c2C(=O)NC(c2cccs2)N3)C1 (stereo not given) | 26 | 15 | -15 | 3 | 2 | . | .
